Screening data: PubChem BioAssay, several laboratories
GIRK2 act = GIRK2 channel activators by thallium flux; P48051; HEK293 GIRK2/NPY4 cells, thallium flux fluorescence; activation (% efficacy), % for hits at 37.5 µM; 34,000 tested, under 10 active; AID 1259324;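 active = primary screen hit, no activity in plain HEK293 cells, and in GIRK2-only cells above 5% efficacy rising with concentration; inactive = the rest, including fluorescent compounds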;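 also: efficacy is normalized control-subtracted fluorescence 15 s after thallium addition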
GluA2 TARP mod = GluA2-stargazin AMPA receptor complex modulation; O88602+P19491; HEK293 GluA2+stargazin, membrane potential dye (FDSS), glutamate EC50; hits were called plate by plate, in both directions; calls only at 30 µM; 40,000 tested, 3.5% active;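 active = any of four per-well response measures lying three or more SD from its plate-wide compound average, in either direction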
Target sequence (O88602 whole entry, looked up): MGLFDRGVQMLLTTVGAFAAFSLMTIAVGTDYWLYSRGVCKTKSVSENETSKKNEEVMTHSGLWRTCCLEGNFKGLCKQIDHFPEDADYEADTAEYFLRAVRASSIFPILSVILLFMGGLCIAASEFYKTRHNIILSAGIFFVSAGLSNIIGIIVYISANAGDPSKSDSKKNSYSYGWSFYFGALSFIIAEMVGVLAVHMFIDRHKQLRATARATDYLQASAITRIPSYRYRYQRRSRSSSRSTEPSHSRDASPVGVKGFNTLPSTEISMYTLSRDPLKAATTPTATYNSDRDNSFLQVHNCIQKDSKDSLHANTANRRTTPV
Target sequence (P19491 whole entry, looked up): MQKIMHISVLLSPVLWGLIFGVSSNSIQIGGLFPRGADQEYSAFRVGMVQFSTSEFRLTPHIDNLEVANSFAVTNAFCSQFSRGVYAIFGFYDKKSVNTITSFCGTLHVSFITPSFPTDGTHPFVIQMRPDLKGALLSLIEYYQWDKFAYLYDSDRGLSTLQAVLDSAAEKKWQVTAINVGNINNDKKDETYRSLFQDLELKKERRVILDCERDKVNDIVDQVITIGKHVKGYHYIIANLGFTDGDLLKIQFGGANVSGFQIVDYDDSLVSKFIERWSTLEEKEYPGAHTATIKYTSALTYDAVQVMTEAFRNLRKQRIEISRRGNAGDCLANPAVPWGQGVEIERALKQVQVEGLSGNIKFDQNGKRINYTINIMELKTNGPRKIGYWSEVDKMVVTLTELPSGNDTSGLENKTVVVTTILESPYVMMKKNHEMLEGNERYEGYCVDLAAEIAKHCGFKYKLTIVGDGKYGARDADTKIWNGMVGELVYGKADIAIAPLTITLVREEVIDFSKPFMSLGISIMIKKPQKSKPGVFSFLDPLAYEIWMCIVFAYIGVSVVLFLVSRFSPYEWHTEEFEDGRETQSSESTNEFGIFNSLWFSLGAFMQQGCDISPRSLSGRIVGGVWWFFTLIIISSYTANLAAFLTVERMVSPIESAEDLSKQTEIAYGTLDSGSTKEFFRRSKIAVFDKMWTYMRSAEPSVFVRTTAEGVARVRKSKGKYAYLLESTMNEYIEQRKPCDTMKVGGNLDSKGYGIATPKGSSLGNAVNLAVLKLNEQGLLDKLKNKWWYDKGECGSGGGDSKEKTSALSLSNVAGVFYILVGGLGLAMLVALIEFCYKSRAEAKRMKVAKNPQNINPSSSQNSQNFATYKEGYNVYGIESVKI
* = called active by the depositor; i = inactive; . = no result given; + = active, no number. The entries come from a sample that favours hits as a whole.

SMILES | GIRK2 act | GluA2 TARP mod
CC(=O)Cn1c(=O)c2c(nc3n(-c4cc(C)ccc4C)c(-c4ccccc4)cn23)n(C)c1=O | . | i
O=C(COc1ccc2ccccc2c1)NCC1CCN(c2ccccn2)CC1 | i | .
CN(C)C(CNC(=O)C1(c2ccccc2)CCOCC1)c1ccsc1 (centres undefined) | i | i
CN(C)c1ccc(C(=O)NCCN2CCC(c3cccs3)CC2)cc1 | i | i
CSc1ccc(-c2noc(CSc3nc4ccccc4c(=O)n3Cc3ccco3)n2)cc1 | . | i
O=S(=O)(NCC(O)(c1ccco1)C1CC1)c1cccc(C(F)(F)F)c1 (centres undefined) | i | +
Cn1c(=O)[nH]c(=O)c2c1nc(N1CCC(C(N)=O)CC1)n2CCCc1ccccc1 | . | i
O=C(COc1ccccc1F)Nc1cc(-c2ccco2)nn1CCO | i | i
O=C(NCc1n[nH]c(=O)c2ccccc12)c1ccc(=O)[nH]c1 | i | i
O=C(Nc1ccc2c(c1)N(C(=O)C1CC1)CC2)c1cc(Br)ccc1Cl | i | i
CCOc1ccccc1-c1nc(COC(=O)c2nnn(-c3ccc(Cl)cc3)c2C)c(C)o1 | . | +
Cc1ccc(OCC(O)Cn2c(N3CCC(C)CC3)nc3c2c(=O)n(C)c(=O)n3C)cc1C (centres undefined) | . | i
CCOCCn1c(-n2nc(C)cc2C)nc2c1c(=O)n(Cc1ccc(F)cc1)c(=O)n2C | i | i
COC(=O)Cc1c(C)c2ccc(OCC(=O)c3ccc(-c4ccccc4)cc3)cc2oc1=O | . | i
O=S(=O)(NCC#CCN1CCc2ccccc2C1)c1cccc(Cl)c1 | i | i
Cc1cccc2sc(NC(=O)c3ccno3)nc12 | i | i
O=C(NCCc1ccccc1)C(=O)c1cn(CC(=O)N2CCOCC2)c2ccccc12 | . | +
CCOC(=O)CCC(=O)N1CCN(c2ncnc3c2nnn3-c2ccc(OC)cc2)CC1 | . | i
CC(C)N1CCc2c(sc(NC(=O)c3ccc([N+](=O)[O-])cc3)c2-c2nc3ccccc3s2)C1 | . | +
O=[N+]([O-])c1cccc(-c2ccc(SCc3ccncc3)nn2)c1 | i | i
Cc1c(Cl)ccc2sc(NCCCN(C)C)nc12 | i | i
O=S(=O)(c1ccc(Cl)cc1)c1nc(-c2ccco2)oc1NCC1CCCO1 (centres undefined) | i | i
COc1ccc(Cl)cc1S(=O)(=O)NCCC(O)C(C)(C)C (centres undefined) | i | i
COc1cc(NS(=O)(=O)c2cccs2)ccc1N1CCCCC1=O | i | i
Cc1ccc(C(CNC(=O)C(=O)Nc2ccc3c(c2)OCO3)N(C)C)cc1 (centres undefined) | i | i
SMILES | GIRK2 act | GluA2 TARP mod
CC(C)n1c(=O)c2nscc2n(CC(=O)Nc2ccc(Br)cc2)c1=O | i | +
O=C(Nc1ccc2c(c1)N(C(=O)C1CCCO1)CC2)c1ccc(C(F)(F)F)cc1 (centres undefined) | i | +
Cc1cc(NC(=O)c2ccc3c(c2)OCO3)n(-c2ccccc2)n1 | i | i
Cc1nn2c(N3CCN(c4ccccn4)CC3)cc(C(C)C)nc2c1-c1ccccc1 | i | i
O=C(CSc1nc(-c2ccccc2)nc2c1CCCC2)N1CCOCC1 | . | +
Cc1cccc(OCC(O)Cn2c(N3CCN(c4ccccc4)CC3)nc3c2c(=O)n(C)c(=O)n3C)c1 (centres undefined) | . | i
CCOC(=O)CCC(=O)Nc1cccc(-c2cnc3n2CCC3)c1 | i | +
Cc1ccccc1Cn1cc(C(=O)Nc2cccc([N+](=O)[O-])c2)ccc1=O | i | i
CCOc1ccc(CC(=O)Nc2ccc3c(c2)CCCN3S(=O)(=O)c2ccc(C)cc2)cc1 | . | +
COc1cccc(NC(=O)c2cnn3c(C(F)F)cc(-c4ccccc4)nc23)c1 | . | i
O=C(NCC(c1cccc2ccccc12)N1CCCC1)C(=O)NC1CCCCC1 (centres undefined) | i | .
Cc1nc(NCCc2ccccc2)nc(N2CCOCC2)c1[N+](=O)[O-] | i | i
CCN(CC)C(=O)Oc1ccc2c(=O)c(-c3ccc(OC)c(OC)c3)c(C)oc2c1 | i | +
COC(=O)N1CCC(CNS(=O)(=O)c2ccc3c(c2)CCCC3)CC1 | i | i
Cc1ccc(-n2nnc3c(N4CCN(C(=O)c5ccccc5Br)CC4)ncnc32)cc1 | . | i
CCc1ccc(N2CC(c3nc4ccccc4n3CC(=O)N3CCOCC3)CC2=O)cc1 (centres undefined) | i | i
COc1cc(/C=C2/SC(=S)N(c3ccc(C)c(C)c3)C2=O)ccc1O | . | i
CCS(=O)(=O)c1ccc(CC(=O)Nc2nc3c(s2)COc2ccccc2-3)cc1 | . | i
COc1cccc(C(=O)Nc2ccc3c(c2)N(C(=O)c2ccco2)CC3)c1OC | i | i
COC(=O)c1c2c(nc3c1c(-c1ccco1)nn3C1CCS(=O)(=O)C1)CCC2 (centres undefined) | i | .
COc1ccc(OC)c(-c2ccc(=O)n(CCNC(=O)Nc3ccccc3)n2)c1 | i | i
Cc1ccc2oc(C(=O)NCc3ccco3)cc2c1 | i | i
CC(C(=O)NCCc1cccs1)n1nnc2ccccc2c1=O (centres undefined) | i | i
COc1cc([N+](=O)[O-])ccc1NC(=O)c1ccc(=O)n(Cc2ccc(Cl)cc2)c1 | i | i
O=C(Nc1ccc(F)c(C(F)(F)F)c1)C1CCN(C(=O)NC2CC2)CC1 | i | +
SMILES | GIRK2 act | GluA2 TARP mod
Cn1nc(-c2cccc(NC(=O)Nc3ccccc3)c2)ccc1=O | i | i
CSc1nn(CC(=O)Nc2cccc(Cl)c2)c(N)c1S(=O)(=O)c1ccccc1 | . | +
O=C(CCCS(=O)(=O)c1ccccc1)Nc1nc(-c2ccc(Cl)s2)cs1 | i | i
COc1ccc(S(=O)(=O)NCCNc2ccc(Nc3cc(C)ccn3)nn2)cc1OC | i | .
COc1ccc(-c2ccc(C)c(NC(=O)c3cccc(OC)c3OC)c2)nn1 | i | i
Cc1cc(C)c2c(n1)nn1c(N3CCN(Cc4ccccc4)CC3)cc(C)nc21 | i | +
COc1cccc(NC(=O)NCC2(c3cccs3)CC2)c1 | i | +
Cc1cccc(NC2SC(=O)N(C(C)C)C2=O)c1 (centres undefined) | i | i
COc1ccc(NC(=O)c2cccc(S(=O)(=O)N3CCOCC3)c2)c(OC)c1 | i | .
COC(=O)Nc1ccc(S(=O)(=O)N2CCCC(C(=O)Nc3cccc(C(F)(F)F)c3)C2)cc1 (centres undefined) | . | i
CCOC(=O)c1ccccc1NC(=O)CN1CCCN(Cc2cc(C)ccc2C)S1(=O)=O | i | +
CCc1nc2sc3c(c2c2nncn12)CCC3 | i | +
O=C(CSc1nc(=O)n(CC2CCCO2)c2c1CCCC2)Nc1ccc(F)cc1F (centres undefined) | i | +
CC(=O)c1cccc(NC(=O)c2ccc(=O)n(Cc3cccc([N+](=O)[O-])c3)c2)c1 | i | +
Cc1cccc(-n2nnc(C(=O)NC3CCCCC3)c2N)c1 | i | +
O=C(NCC(O)(c1ccccc1)C(F)(F)F)C1c2ccccc2Oc2ccccc21 (centres undefined) | i | +
CC(=O)NS(=O)(=O)c1ccc(NC(=O)c2csc(-c3cnccn3)n2)cc1 | i | +
CCCCn1c(C2CC(=O)N(c3ccc(C)c(Cl)c3)C2)nc2ccccc21 (centres undefined) | . | +
CC(C)N1CCc2c(sc(NC(=O)c3nc4ccccc4s3)c2-c2nc3ccccc3s2)C1 | . | i
CCOC(=O)c1scc(-c2ccc(C)cc2)c1S(=O)(=O)N1CCN(c2ccccn2)CC1 | i | +
O=C(NCC(O)(c1cccs1)C1CC1)c1cc(=O)c2ccccc2o1 (centres undefined) | i | i
